# Compound activity deposited in PubChem BioAssay by National Center for Advancing Translational Sciences (NCATS).
# SMN2 splice up – SMN2 splice variant enhancement; HEK293 SMN2-luciferase splicing reporter, luminescence, 30-36 h; Potency, µM (series often up to 46.1 µM), for the others: at the highest dose activity change, positive = activation, usual class: activators; actives 2.8% (n = 210,000); AID 1458; also: % of control where 0% means no effect; nearly all actives have a fitted effect of over 55% in size
#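 HEK293 cells carry an SMN2 […]–luciferase reporter in which exon 7 inclusion puts luciferase in frame. Cells were plated 10-12 h before compound addition, then incubated 30-36 h at 37C. ONE-Glo luminescence was read; sodium butyrate at 4.5 mM final served as control.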
# NPC1 prom act – activators of NPC1 promoter; Huh7 NPC1 promoter luciferase reporter, 24 h; Potency, µM (highest dose often 9.22 µM), inactives show at the highest dose activation, usual class: activators; actives 2.4% (n = 320,000); AID 485313; also: % of control where 0% means no effect; nearly all actives have a fitted effect of over 60% in size
#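 Huh7 cells stably carrying NPC1 promoter–luciferase, plated in Opti-MEM with 10% FBS for 2 h, were exposed to compound in DMSO for 24 h at 37 °C; luciferase reagent was added for 10 min and luminescence read.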
# ELG1 genotoxic – inducers of genotoxicity in HEK293T ELG1-luciferase cells; HEK293T ELG1-luciferase reporter, luminescence, 16 h; Potency, µM (doses to about 46 µM), for the others: top-dose activity change, positive = activation, actives largely listed as activators; actives 1.3% (n = 330,000); also: % of control where 0% means no effect; nearly all actives have a fitted effect of over 60% in size
#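 ELG1-luciferase HEK293T cells, 2,000/well; compound pinned in; 16 hr, 37 °C, 5% CO2; ONE-Glo, 30 min RT; luminescence on CCD imager.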
# FLuc modulator – firefly luciferase modulation, counter-screen for miR-21 project | P08659 | purified FLuc, Km substrates, luminescence inhibition | Potency, µM (highest dose often 57.5 µM), for inactives: top-dose activity change, negative = inhibition, hits mostly inhibitors | actives 6.9% (n = 360,000) | AID 588342;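 also: plate controls were vehicle for no effect and reference inhibitor for full effect; nearly all actives have a fitted effect of over 55% in size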
# Target sequence (P08659 whole entry, looked up): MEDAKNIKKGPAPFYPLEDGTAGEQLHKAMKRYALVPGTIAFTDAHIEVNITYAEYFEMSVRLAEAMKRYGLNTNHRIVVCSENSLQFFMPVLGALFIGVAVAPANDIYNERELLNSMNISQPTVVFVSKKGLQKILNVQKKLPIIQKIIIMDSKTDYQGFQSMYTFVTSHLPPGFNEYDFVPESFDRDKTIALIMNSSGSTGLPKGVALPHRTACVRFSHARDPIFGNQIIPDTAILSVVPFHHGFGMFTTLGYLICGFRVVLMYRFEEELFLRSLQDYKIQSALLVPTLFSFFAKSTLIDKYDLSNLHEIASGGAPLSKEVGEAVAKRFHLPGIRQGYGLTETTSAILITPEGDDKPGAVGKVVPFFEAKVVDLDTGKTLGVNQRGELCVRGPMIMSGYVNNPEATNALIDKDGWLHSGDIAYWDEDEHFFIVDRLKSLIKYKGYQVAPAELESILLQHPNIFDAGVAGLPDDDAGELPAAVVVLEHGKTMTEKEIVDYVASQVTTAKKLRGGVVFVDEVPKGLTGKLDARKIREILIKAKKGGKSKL
#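 Purified P. pyralis luciferase, 10 nM final, with Km-level 10 uM D-luciferin and 10 uM ATP in 50 mM Tris acetate pH 7.5, 10 mM Mg acetate, 0.01% Tween-20, 0.05% BSA; 6-point qHTS titration about 60 µM downward; luminescence read.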
# Rab9 prom act – activators of Rab9 promoter. actives 2.8% (n = 320,000). Potency, µM (series often up to 9.22 µM), inactives show at the highest dose activation, negative = inhibition, actives largely listed as activators. Huh7 Rab9 promoter-luciferase reporter, luminescence, 24 h. AID 485297; also: % of control where 0% means no effect; nearly all actives have a fitted effect of over 60% in size
#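 Huh7 cells stably carrying Rab9 promoter–luciferase reporter, plated 1500 cells/well, compound added after 2 h and incubated 24 h at 37 °C; luciferase luminescence then read after 10 min with detection reagent.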
# * marks the source's active call; other numbers are inactive results; ? = inconclusive; · = no result shown; [ ] = dose if it differs, or a comment. Compounds with a hit are over-represented: about 7.5% of the library has one in this group of screens. Calls follow the shape of the dose curve; as a rule, active = well fitted curve in the direction sought with a large enough effect; inconclusive = small, poorly fitted or top-dose-only effect, or another doubt; inactive = no such curve, though single readings can be large; an effect the other way counts as inactive or inconclusive. Potency is read from the fitted curve at half-maximal effect.
SMILES,SMN2 splice up,NPC1 prom act,ELG1 genotoxic,FLuc modulator,Rab9 prom act
COc1ccc(OCCn2c(C3CC(=O)N(c4ccc(F)cc4)C3)nc3ccccc32)cc1 (centres undefined),-4.2%,·,·,-1.7%,·
Cc1cccc(C(=O)Nc2cccc(NC(=O)c3ccccc3)c2)c1,·,9.5%,-1.7%,16.9µM*,-3.0%
CN(C)CCSc1nnc(-c2ccccc2)o1,10µM*,23.7%,13µM*,?,29.5%
O=C(CCc1ccccc1)Nc1cccnc1Cl,·,15.8%,9.1%,-14.7%,24.9%
CCCC(=O)N1CCN(c2nc3ccc(Br)cc3s2)CC1,·,29.1%,11.6%,21.3µM*,?
O=C(NCc1ccccn1)c1cc(-c2ccc(Cl)cc2)nc2ccccc12,16.0%,3.1%,-5.5%,5.36µM*,-0.6%
COc1ccc(NC(=O)c2csc(C)c2)cc1OC,·,4.1%,?,?,23.5%
CCN(CC)c1ccc(/C=N/NC(=O)c2c(-c3ccccc3)noc2C)cc1,·,2.4%,-43.3%,-2.2%,2.7%
Oc1ccc(Cl)cc1-c1cc(-c2ccco2)[nH]n1,2.8%,27.8%,-3.6%,19µM*,25.6%
COC(=O)Cc1ccc(NC(=O)c2ccccc2Cl)cc1,22.8%,1.9%,15.1%,15.1µM*,-2.4%
CCCn1c(=N)n(CC(=O)c2cccs2)c2ccccc21,-2.0%,-0.2%,-6.5%,-1.4%,-5.3%
CN(C)/C=N/c1cnc(C(=O)c2ccc(Cl)cc2)n1C,11.2µM*,1.78µM*,6.31µM*,10.7µM*,1.78µM*
Cc1nonc1OCCCNc1ccc([N+](=O)[O-])cc1Cl,-1.1%,2.3%,-6.9%,?,6.0%
COc1ccc(-c2cnnc(N/N=C/c3ccc(C)o3)n2)cc1,-3.4%,-5.6%,14.6%,-2.7%,-3.3%
CCn1c(C(=O)N2CCC(C(=O)N3CCN(c4cc(C)ccc4C)CC3)CC2)cc2sccc21,-42.1%,·,·,-19.6%,·
O=c1oc2ccccc2cc1-c1cn2ccccc2n1,·,0.112µM*,?,0.0953µM*,?
CC(C)c1ccc2nc3sc(C(=O)N4CCc5ccccc5C4)c(N)c3cc2c1,15.8%,12.9%,20.7%,16.9µM*,16.6%
Cc1cccc(C(=O)NNC(=O)c2ccccc2O)c1,·,3.16µM*,?,21.3µM*,?
CN(C)c1ccc(N/C(N)=N/c2nc(C(F)(F)F)cc(C(F)(F)F)n2)cc1,-19.9%,-0.7%,3.5%,2.4%,-8.0%
O=C(Cc1ccccc1[N+](=O)[O-])NNC(=O)Nc1ccc2c(c1)OCO2,·,0.2%,0.6%,0.4%,-1.4%
CS(=O)(=O)c1ccc2nc(NC(=O)c3cc([N+](=O)[O-])cc([N+](=O)[O-])c3)sc2c1,·,12.2%,-2.4%,?,2.0%
CCC(=O)c1cc2c(cc1NC(=O)c1ccc(C)cc1)OCCO2,?,-2.2%,?,-1.3%,0.1%
O=C(N/N=C/c1ccc(Cl)cc1Cl)c1cccc(N2CCCC2=O)c1,·,12.6%,0.4%,6.75µM*,6.8%
N/C(=N\OC(=O)c1cc(Br)ccc1Cl)c1ccccn1,11.2µM*,?,?,3.79µM*,?
CN(C)c1ccc(/C=N/NC(=O)c2ccn(C)n2)cc1,·,2.51µM*,?,3.79µM*,4.47µM*
SMILES,SMN2 splice up,NPC1 prom act,ELG1 genotoxic,FLuc modulator,Rab9 prom act
COc1ccccc1/C=N/N1C(=O)c2cccc3cccc(c23)C1=O,17.8%,-2.6%,-0.2%,0.4%,-2.6%
CCC(C)C(=O)N1CCc2cc(-c3csc(N)n3)ccc21 (centres undefined),11.2µM*,2.51µM*,5.8µM*,5.36µM*,1.41µM*
CC(C)Oc1cccc(C(=O)NC(=S)Nc2ccccc2)c1,11.2µM*,?,?,2.39µM*,3.16µM*
CNC(=S)NC1(C)CCS(=O)(=O)C1 (centres undefined),·,-0.6%,0.2%,0.1%,-2.8%
O=c1c2ccccc2nnn1Cc1ccc(Br)cc1,8.3%,3.4%,8.1%,-6.9%,-1.1%
Cc1cccc(CNC(=O)c2ccc(Cn3c(SCc4ccccc4)nc4cccnc43)cc2)c1,·,·,·,9.53µM*,·
CCN(CC)C(=O)Oc1ccc2ccccc2c1Br,?,?,8.2%,19µM*,?
Cc1ccc2oc(C(=O)N(C)CCC(O)c3ccccc3)c(C)c2c1 (centres undefined),·,4.3%,2.9%,?,-3.3%
Cc1ccc(NC(=O)CSc2ncnc3ccccc23)cc1S(=O)(=O)N1CCCCCC1,-18.1%,-1.5%,0.1%,-9.5%,-5.2%
CCCCSc1nnc2c(n1)[nH]c1ccccc12,3.55µM*,?,?,?,1.26µM*
COc1ccc2nc(SCC(=O)Nc3nccs3)[nH]c2c1,9.3%,11.4%,1.4%,?,15.2%
O=C1/C(=C/c2cccc(O)c2)SC(=S)N1CC1CCCO1 (centres undefined),·,-12.8%,5.3%,?,-8.9%
CCN(C(=O)/C=C/c1ccc2c(c1)OCO2)c1ccccc1,-8.4%,8.3%,1.5%,?,14.5%
O=C1CCCN1CCCN=c1c([N+](=O)[O-])nn(-c2ccc(Cl)cc2)n1O,8.2%,11.4%,13.3%,-1.9%,18.2%
O=C(O)Cn1c(SCc2cccc3ccccc23)nc2ccccc21,3.9%,-6.4%,0.2%,16.9µM*,-2.8%
Cc1cccc2nc(CSCc3ccco3)cn12,11.2µM*,1.12µM*,?,7.57µM*,2.24µM*
CCOC(=O)c1c(C)[nH]c(C(=O)COC(=O)CSC)c1C,7.9%,-2.6%,2.6%,10.7µM*,-6.4%
Cc1cccc(OCC(=O)O/N=C(\N)c2ccccn2)c1,?,26.7%,?,16.9µM*,13.5%
CC(C)(C)c1ccc(NC(=O)c2ccsc2)cc1,·,0.447µM*,?,1.07µM*,0.398µM*
Cc1c(Cl)cccc1NC(=O)c1cc(-c2cccs2)on1,7.7%,·,·,-7.0%,·
CCc1nnc(SCC(=O)Nc2ccc(N3CCOCC3)cc2)n1C,·,-0.9%,9.4%,21.3µM*,6.2%
O=C(NC1CCCCCC1)c1ccc(Br)o1,·,0.2%,7.9%,?,20.1%
O=C1N/C(=N\N=C\c2cccs2)SC1Cc1ccc(Cl)cc1 (centres undefined),9.4%,-0.5%,-0.2%,-7.1%,1.6%
CCOC(=O)/C=C/C(=O)N1CCc2ccccc21,-5.7%,0.3%,1.1%,10.7µM*,3.8%
CC1CCCCN1Cc1c(O)ccc2c(=O)c(-c3nc4ccccc4s3)coc12 (centres undefined),·,23.7%,0.4%,21.3µM*,21.0%
O=C(/C=C/c1ccco1)N1CCCC(c2ccccc2)C1 (centres undefined),-6.4%,-0.6%,3.8%,?,22.4%
CC1CCc2c(sc3nnn(CC(=O)Nc4c(C(C)C)cccc4C(C)C)c(=O)c23)C1 (centres undefined),-0.8%,·,·,1.4%,·
CCn1nc(C(=O)Nc2ccc(S(=O)(=O)Nc3ncccn3)cc2)c2ccccc2c1=O,32.4%,1.3%,10.3%,-7.2%,2.3%
Cc1cccc(-c2nc3cc(NC(=O)Cc4ccc(Cl)cc4)ccc3o2)c1,-20.5%,·,·,1.6%,·
CC(=O)Nc1sc(/C(C#N)=C/c2ccc(Cl)c(Cl)c2)nc1-c1ccc(C)cc1,-32.0%,0.5%,-4.5%,-0.5%,-2.3%
